Results taken from PubChem BioAssay (EPA / NIEHS).
Records with an inconclusive call do not appear. Activity calls are given as the source filed them. How the source made its calls, unless noted: active means hit-call score of the fitted dose curve at least 0.9, where 1 is the maximum; inactive means score below 0.9.

Key:
[1] = ATG_CRE_CIS: Attagene CIS-FACTORIAL HepG2 Assay for human cAMP Responsive Element (CRE) binding protein 3 (AID 2282926); conditions: HepG2 CRE cis-reporter, Attagene multiplexed mRNA; actives raise or lower the signal
Summary of the method: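 Liver-derived HepG2, transfected with a CRE-containing reporter panel, exposed 24 h; transcript levels sized and quantified by capillary electrophoresis of labelled amplicons; signal changes either way referenced to vehicle.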

[2] = ATG_DR4_LXR_CIS: Attagene CIS-FACTORIAL HepG2 Assay for human Liver X Receptor (LXR), DR4 submotif (AID 2282929); conditions: HepG2 Attagene DR4 cis-reporter, mRNA transcription; actives raise or lower the signal
Summary of the method: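 Total RNA from 24 h-treated, MRTU-transfected HepG2 cells underwent reverse transcription, PCR, fluorescent primer extension and restriction digestion before capillary electrophoresis. Both increases and decreases in reporter signal were fitted against DMSO.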

[3] = ATG_AP_1_CIS: Attagene CIS-FACTORIAL HepG2 Assay for human Activator Protein 1 (AP-1) (AID 2282931); conditions: HepG2 Attagene cis-factorial AP-1 reporter mRNA; actives raise or lower the signal
Summary of the method: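 HepG2, transient cis-reporter transfection; 24 h; readout RT-PCR/CE fluorescence; DMSO baseline, gain and loss fitted.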

[4] = molecular target: Hypoxia-inducible factor 1-alpha (Homo sapiens) (UniProt Q16665); test: ATG_HIF1a_CIS: Attagene CIS-FACTORIAL HepG2 Assay for human Hypoxia Inducible Factor 1 (HIF1A) (AID 2282951); conditions: HepG2 Attagene cis-factorial HIF1a reporter transcription; actives raise or lower the signal
Summary of the method: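 After 24 h chemical exposure of reporter-transfected HepG2 cells, reporter cDNA was PCR-amplified, labelled by 6-FAM primer extension (2 min 95 C, 20 s 68 C, 10 min 72 C), HpaI-cut (2 h, 37 C) and analysed by CE.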

[5] = molecular target: Paired box protein Pax-6 (Homo sapiens) (UniProt P26367); test: ATG_Pax6_CIS: Attagene CIS-FACTORIAL HepG2 Assay for human Paired Box 6 (PAX6) (AID 2282956); conditions: HepG2 CIS-FACTORIAL PAX6 reporter transcription, RNA readout; actives raise or lower the signal
Summary of the method: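 Values derive from bidirectional curve fitting of reporter mRNA signal relative to DMSO. HepG2 cells bearing transfected cis-regulated MRTUs were exposed for 24 h; transcripts were read by RT-PCR and capillary electrophoresis.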

[6] = molecular target: Signal transducer and activator of transcription 3 (Homo sapiens) (UniProt P40763); test: ATG_STAT3_CIS: Attagene CIS-FACTORIAL HepG2 Assay for human Signal Transducer and Activator of Transcription 3 (STAT3) (AID 2282963); conditions: HepG2, Attagene cis-factorial STAT3 reporter transcription; actives raise or lower the signal
Summary of the method: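 Readout: fluorescent reporter mRNA fragments resolved by capillary electrophoresis. Setup: HepG2 transfected with MRTUs reporting endogenous transcription-factor activity, dosed 24 h. Gain or loss of signal fitted bidirectionally against DMSO control.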

[7] = ATG_TA_CIS: Attagene CIS-FACTORIAL HepG2 Assay for human TA Basal Promoter (AID 2282964); conditions: HepG2 Attagene CIS-factorial TA basal promoter reporter; actives raise or lower the signal
Summary of the method: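 HepG2 cells transiently transfected with multiple reporter units under cis promoter elements, reporting endogenous transcription factor activity; this endpoint tracks the TA basal promoter as background control. Reporter mRNA after 24 h dosing measured by RT-PCR/capillary electrophoresis; bidirectional fits versus DMSO.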

[8] = ATG_TCF_b_cat_CIS: Attagene CIS-FACTORIAL HepG2 Assay for human T-Cell-Factor with beta-catenin (TCF/b-cat) (AID 2282965); conditions: HepG2 TCF/beta-catenin cis-reporter transcription, actives raise or lower the signal
Summary of the method: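 HepG2, transient MRTU transfection, cis-element-driven reporters (endogenous TFs). 24 h compound exposure. Readout: reporter mRNA by RT-PCR + 6-FAM primer extension, HpaI digest, capillary electrophoresis. Gain/loss fit vs DMSO baseline.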

[9] = ATG_TAL_CIS: Attagene CIS-FACTORIAL HepG2 Assay for human TAL Basal Promoter (AID 2282966); conditions: HepG2 Attagene cis-factorial TAL promoter reporter; actives raise or lower the signal;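 further: background control endpoint measuring basal TAL promoter reporter mRNA not a specific factor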
Summary of the method: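 Human hepatoma HepG2 cells, transfected with promoter-regulated reporter units, were treated 24 h. Reporter transcript levels, measured through RT-PCR and capillary electrophoresis, were fitted for gain or loss relative to DMSO.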

[10] = molecular target: X-box-binding protein 1 (Homo sapiens) (UniProt P17861); test: ATG_Xbp1_CIS: Attagene CIS-FACTORIAL HepG2 Assay for human X-box Binding Protein 1 (XBP1) (AID 2282972); conditions: HepG2 XBP1 cis-element reporter, Attagene multiplex; actives raise or lower the signal
Summary of the method: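 Human hepatoma HepG2, cis-element reporter system, 24 h treatment; mRNA quantified by RT-PCR/CE fluorescence; fit relative to DMSO.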

[11] = molecular target: Transcriptional activator Myb (Homo sapiens) (UniProt P10242); test: ATG_Myb_CIS: Attagene CIS-FACTORIAL HepG2 Assay for human Myeloblastosis (Myb) Proto-Oncogene Transcription Factor (AID 2282986); conditions: HepG2 Attagene CIS-FACTORIAL Myb reporter transcription; actives raise or lower the signal
Summary of the method: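 After 24 h of compound dosing, total RNA from transfected HepG2 cells is reverse-transcribed and the reporter sequences amplified, labeled and separated by capillary electrophoresis. Values come from bidirectional fitting against DMSO.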

[12] = ATG_NFI_CIS: Attagene CIS-FACTORIAL HepG2 Assay for human Nuclear Factor I (NFI) (AID 2282989); conditions: HepG2 cis-regulatory reporter, NFI response element transcription; actives raise or lower the signal
Summary of the method: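 Endogenous TF activity in HepG2 cells transiently transfected with cis-element-driven multiplexed reporter units, read 24 h after dosing. Reporter mRNA quantified by RT-PCR, 6-FAM labelling, HpaI digestion and capillary electrophoresis; bidirectional fit versus DMSO.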

[13] = molecular target: Myc proto-oncogene protein (Homo sapiens) (UniProt P01106); test: ATG_Myc_CIS: Attagene CIS-FACTORIAL HepG2 Assay for human Myelocytomatosis (Myc) Proto-Oncogene Transcription Factor (AID 2282990); conditions: HepG2, Attagene cis-reporter transcription factor activity; actives raise or lower the signal
Summary of the method: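 Read-out: fluorescent reporter mRNA fragments resolved by capillary electrophoresis after RT-PCR. Human HepG2 liver cells carried transfected cis-element reporter units and were dosed for 24 h. Gain or loss of signal fitted relative to DMSO baseline.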

[14] = ATG_NRF2_ARE_CIS: Attagene CIS-FACTORIAL HepG2 Assay for human Nuclear Factor Erythroid 2 Related Factor 2 (NFR2) response to Antioxidant Response Elements (ARE) (AID 2282992); conditions: HepG2 Attagene ARE/NRF2 reporter, transcription factor activity; actives raise or lower the signal;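 on AC50: reporter mRNA level measured by RT-PCR and capillary electrophoresis fluorescence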
Summary of the method: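 Fluorescence intensity of reporter-specific cDNA fragments, separated by capillary electrophoresis, reflects mRNA induction in transfected HepG2 cells at 24 h. Activity is fitted bidirectionally, DMSO serving as baseline.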

[15] = ATG_Oct_MLP_CIS: Attagene CIS-FACTORIAL HepG2 Assay for human Octamer-Binding Transcription Factor (Oct) (AID 2282993); conditions: HepG2 Attagene cis-factorial Oct reporter, mRNA; actives raise or lower the signal
Summary of the method: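 HepG2 cells transiently transfected with cis-element-driven reporter transcription units (endogenous TF activity); 24 h compound exposure. Reporter mRNA quantified by RT-PCR, 6-FAM labelling, HpaI digestion and capillary electrophoresis; bidirectional fit versus DMSO baseline.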

[16] = molecular target: Cellular tumor antigen p53 (Homo sapiens) (UniProt P04637); test: ATG_p53_CIS: Attagene CIS-FACTORIAL HepG2 Assay for human p53 Transcription Factor (AID 2282994); conditions: HepG2 p53 cis-element reporter, Attagene mRNA; actives raise or lower the signal
Summary of the method: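 Transiently transfected HepG2 (multiple cis reporter transcription units); exposure 24 h; reporter RNA via RT-PCR, 6-FAM extension, 2 h HpaI digest at 37 C, CE detection; DMSO baseline.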

[17] = molecular target: Nuclear receptor subfamily 1 group I member 2 (Homo sapiens) (UniProt O75469); test: ATG_PXR_TRANS: Attagene TRANS-FACTORIAL HepG2 Assay for human Pregnane X Receptor (PXR) (AID 2283008; active means hit-call score of the fitted dose curve at least 0.9, where 1 is the maximum)
Summary of the method: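 Transient HepG2 transfectants carrying multiplexed reporter transcription units; PXR activity read through a Gal4 chimera. 24 h exposure. RT-PCR/CE fluorescence; upward curve fit referenced to DMSO.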

[18] = ATG_XTT_Cytotoxicity: Cytotoxicity Assessment in the Attagene TRANS-FACTORIAL HepG2 Assay (AID 2283584; active means hit-call score of the fitted dose curve at least 0.9, where 1 is the maximum)
Summary of the method: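 24 h chemical exposure of reporter-transfected HepG2; XTT signal loss vs DMSO indicates cytotoxicity.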

[19] = ATG_Ets_CIS: Attagene CIS-FACTORIAL HepG2 Assay for human Erythroblast Transformation Specific (ETS) (AID 2282941); conditions: HepG2 ETS cis-reporter transcription, actives raise or lower the signal
Summary of the method: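 Multiplexed reporter transcript profiling: HepG2, 24 h treatment, total RNA to cDNA, PCR, 6-FAM labelling, HpaI cut, capillary electrophoresis. Gain- or loss-of-signal fitted against DMSO.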

[20] = molecular target: Heat shock factor protein 1 (Homo sapiens) (UniProt Q00613); test: ATG_HSE_CIS: Attagene CIS-FACTORIAL HepG2 Assay for human Heat Shock Transcription Factor 1 (HSE) (AID 2282953); conditions: HepG2 HSE cis-reporter, Attagene RNA transcription; actives raise or lower the signal
Summary of the method: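 HepG2 cells transfected with cis-promoter reporter units sensing endogenous transcription factor activity; reporter mRNA quantified 24 h post-dose by RT-PCR and capillary electrophoresis of 6-FAM-labelled products. Bidirectional fitting against DMSO.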

Measured: AC50

Chain of Signal transducer and activator of transcription 3 (Homo sapiens) (P40763 whole entry, looked up, the tested form may be a part): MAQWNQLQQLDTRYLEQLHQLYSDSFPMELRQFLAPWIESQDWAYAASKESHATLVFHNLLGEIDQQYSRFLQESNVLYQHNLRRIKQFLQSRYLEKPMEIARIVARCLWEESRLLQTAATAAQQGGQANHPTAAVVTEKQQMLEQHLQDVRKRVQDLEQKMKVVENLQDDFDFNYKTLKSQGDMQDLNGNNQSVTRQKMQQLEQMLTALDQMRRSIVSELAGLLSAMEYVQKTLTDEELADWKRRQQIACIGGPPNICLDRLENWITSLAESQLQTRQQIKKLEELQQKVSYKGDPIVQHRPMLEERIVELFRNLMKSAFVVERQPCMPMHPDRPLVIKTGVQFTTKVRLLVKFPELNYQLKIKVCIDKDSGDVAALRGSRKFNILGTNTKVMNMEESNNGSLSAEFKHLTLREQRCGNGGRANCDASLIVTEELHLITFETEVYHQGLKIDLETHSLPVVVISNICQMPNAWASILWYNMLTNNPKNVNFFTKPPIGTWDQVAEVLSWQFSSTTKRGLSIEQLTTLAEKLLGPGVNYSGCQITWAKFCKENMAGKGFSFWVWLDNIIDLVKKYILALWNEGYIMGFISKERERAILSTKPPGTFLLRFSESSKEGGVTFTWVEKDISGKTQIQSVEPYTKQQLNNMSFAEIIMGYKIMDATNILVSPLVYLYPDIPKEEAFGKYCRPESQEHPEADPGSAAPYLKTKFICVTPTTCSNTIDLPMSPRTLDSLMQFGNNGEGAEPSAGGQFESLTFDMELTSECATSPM
Chain of Paired box protein Pax-6 (Homo sapiens) (P26367 whole entry, looked up): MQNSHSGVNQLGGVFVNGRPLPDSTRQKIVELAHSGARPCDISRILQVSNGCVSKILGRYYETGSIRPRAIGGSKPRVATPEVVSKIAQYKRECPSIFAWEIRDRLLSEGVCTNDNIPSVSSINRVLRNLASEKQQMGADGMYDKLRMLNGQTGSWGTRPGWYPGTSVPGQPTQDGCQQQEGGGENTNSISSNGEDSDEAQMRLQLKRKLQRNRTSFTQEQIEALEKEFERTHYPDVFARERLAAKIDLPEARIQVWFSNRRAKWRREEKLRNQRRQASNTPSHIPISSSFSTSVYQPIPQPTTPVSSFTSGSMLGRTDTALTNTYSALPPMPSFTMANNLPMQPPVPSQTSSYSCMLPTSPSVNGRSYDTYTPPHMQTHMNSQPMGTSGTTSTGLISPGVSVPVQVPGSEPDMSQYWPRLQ
Chain of Hypoxia-inducible factor 1-alpha (Homo sapiens) (Q16665 whole entry, looked up): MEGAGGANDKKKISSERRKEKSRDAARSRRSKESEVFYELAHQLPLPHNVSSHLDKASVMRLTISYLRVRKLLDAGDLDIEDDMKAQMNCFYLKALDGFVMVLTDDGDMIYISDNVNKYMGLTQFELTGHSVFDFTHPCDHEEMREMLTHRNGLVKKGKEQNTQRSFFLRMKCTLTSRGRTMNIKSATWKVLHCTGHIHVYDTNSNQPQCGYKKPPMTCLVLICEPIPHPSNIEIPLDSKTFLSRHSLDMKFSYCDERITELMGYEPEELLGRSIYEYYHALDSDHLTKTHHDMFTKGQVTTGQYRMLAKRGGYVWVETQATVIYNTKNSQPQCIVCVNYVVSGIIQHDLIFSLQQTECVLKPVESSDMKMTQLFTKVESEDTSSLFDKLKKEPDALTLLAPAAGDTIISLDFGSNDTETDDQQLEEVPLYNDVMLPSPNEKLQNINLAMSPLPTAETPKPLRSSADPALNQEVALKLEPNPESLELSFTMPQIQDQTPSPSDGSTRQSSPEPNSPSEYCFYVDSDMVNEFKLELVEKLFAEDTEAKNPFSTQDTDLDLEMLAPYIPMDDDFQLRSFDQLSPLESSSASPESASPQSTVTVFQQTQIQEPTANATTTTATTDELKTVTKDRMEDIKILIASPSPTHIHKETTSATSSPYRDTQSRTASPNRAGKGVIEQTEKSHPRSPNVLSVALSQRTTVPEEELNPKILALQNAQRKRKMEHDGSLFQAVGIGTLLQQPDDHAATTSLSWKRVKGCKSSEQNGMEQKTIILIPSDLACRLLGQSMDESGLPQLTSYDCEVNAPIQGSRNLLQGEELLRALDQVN
Chain of Myc proto-oncogene protein (Homo sapiens) (P01106 whole entry, looked up, the tested form may be a part): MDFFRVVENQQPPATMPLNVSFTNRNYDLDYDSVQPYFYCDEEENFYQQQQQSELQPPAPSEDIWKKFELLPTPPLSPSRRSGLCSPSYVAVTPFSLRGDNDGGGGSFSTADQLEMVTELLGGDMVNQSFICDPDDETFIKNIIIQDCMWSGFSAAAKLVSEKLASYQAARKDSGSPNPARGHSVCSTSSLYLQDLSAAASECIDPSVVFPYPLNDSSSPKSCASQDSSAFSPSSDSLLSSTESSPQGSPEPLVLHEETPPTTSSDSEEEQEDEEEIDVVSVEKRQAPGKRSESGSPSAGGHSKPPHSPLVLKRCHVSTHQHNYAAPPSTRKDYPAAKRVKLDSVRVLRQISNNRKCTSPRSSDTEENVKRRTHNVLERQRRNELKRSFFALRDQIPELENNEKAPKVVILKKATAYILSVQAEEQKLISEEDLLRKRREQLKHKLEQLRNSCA
Chain of Heat shock factor protein 1 (Homo sapiens) (Q00613 whole entry, looked up): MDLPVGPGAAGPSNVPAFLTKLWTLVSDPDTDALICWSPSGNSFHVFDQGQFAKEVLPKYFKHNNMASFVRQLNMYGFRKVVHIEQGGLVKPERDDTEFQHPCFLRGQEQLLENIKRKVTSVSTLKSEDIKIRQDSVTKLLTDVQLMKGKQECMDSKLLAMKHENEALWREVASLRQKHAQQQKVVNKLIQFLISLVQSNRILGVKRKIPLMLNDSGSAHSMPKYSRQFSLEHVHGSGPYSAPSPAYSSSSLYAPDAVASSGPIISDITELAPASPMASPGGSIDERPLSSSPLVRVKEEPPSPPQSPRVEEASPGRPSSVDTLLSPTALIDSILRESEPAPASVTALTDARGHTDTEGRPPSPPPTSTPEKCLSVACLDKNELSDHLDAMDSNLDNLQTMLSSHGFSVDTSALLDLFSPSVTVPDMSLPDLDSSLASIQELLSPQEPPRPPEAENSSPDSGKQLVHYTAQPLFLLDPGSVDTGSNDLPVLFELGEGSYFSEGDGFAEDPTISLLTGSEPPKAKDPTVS
Chain of Nuclear receptor subfamily 1 group I member 2 (Homo sapiens) (O75469 whole entry, looked up, the tested form may be a part): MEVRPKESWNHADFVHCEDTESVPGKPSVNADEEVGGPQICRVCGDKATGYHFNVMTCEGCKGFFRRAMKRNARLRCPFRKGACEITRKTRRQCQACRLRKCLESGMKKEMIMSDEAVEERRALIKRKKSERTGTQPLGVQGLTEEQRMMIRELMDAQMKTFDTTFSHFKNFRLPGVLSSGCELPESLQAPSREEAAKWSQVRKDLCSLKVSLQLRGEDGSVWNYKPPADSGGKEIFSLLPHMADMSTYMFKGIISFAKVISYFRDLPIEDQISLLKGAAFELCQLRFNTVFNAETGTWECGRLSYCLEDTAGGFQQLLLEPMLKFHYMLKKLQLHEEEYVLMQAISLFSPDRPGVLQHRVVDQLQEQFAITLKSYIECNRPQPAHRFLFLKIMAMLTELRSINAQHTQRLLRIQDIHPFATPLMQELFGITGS
Chain of Transcriptional activator Myb (Homo sapiens) (P10242 whole entry, looked up): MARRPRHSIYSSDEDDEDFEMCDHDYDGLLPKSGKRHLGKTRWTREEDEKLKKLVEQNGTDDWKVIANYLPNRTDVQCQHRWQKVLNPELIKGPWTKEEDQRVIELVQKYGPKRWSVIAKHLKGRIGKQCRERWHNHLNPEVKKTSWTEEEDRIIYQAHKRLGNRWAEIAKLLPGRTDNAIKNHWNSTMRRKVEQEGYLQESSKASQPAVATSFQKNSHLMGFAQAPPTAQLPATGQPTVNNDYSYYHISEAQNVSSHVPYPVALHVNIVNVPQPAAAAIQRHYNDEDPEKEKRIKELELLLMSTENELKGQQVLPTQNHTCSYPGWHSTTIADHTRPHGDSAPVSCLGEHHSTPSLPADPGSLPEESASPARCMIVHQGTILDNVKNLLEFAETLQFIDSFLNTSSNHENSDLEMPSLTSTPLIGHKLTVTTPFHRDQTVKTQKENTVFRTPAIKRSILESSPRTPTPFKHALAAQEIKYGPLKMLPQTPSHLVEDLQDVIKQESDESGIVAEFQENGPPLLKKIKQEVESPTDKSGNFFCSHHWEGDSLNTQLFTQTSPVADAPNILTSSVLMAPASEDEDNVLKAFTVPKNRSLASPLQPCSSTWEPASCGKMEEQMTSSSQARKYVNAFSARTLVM
Chain of X-box-binding protein 1 (Homo sapiens) (P17861 whole entry, looked up): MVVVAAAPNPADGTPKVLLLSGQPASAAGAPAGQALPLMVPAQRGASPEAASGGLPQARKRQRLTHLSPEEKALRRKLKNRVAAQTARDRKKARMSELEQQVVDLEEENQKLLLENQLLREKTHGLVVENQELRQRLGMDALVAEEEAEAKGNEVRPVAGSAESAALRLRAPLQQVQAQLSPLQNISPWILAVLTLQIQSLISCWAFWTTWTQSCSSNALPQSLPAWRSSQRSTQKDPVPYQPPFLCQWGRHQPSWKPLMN
Chain of Cellular tumor antigen p53 (Homo sapiens) (P04637 whole entry, looked up): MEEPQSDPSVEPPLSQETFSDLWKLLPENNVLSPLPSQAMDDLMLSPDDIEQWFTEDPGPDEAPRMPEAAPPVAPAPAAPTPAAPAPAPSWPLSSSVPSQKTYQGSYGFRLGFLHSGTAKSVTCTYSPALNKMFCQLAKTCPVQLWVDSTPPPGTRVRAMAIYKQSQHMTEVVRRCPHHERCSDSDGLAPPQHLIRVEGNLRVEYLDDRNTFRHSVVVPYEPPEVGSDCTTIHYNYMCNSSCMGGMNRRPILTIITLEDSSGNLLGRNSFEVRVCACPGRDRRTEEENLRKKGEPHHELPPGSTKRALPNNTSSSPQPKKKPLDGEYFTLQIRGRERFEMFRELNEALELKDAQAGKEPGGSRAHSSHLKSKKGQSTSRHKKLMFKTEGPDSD

CCCCCCC(O)CCCCCCCCCCC(=O)OC (stereo unspecified)
inactive: [1] | [2] | [3] | [4] | [5] | [6] | [7] | [8] | [9] | [10] | [11] | [12] | [13] | [14] | [15] | [16] | [17] | [18]

Clc1ccc(Sc2cc(Cl)c(Cl)cc2Cl)cc1
active: [17] 2.22 µM
inactive: [1] | [2] | [3] | [4] | [6] | [7] | [8] | [9] | [10] | [11] | [12] | [13] | [15] | [16] | [18]

Clc1ccccn1
inactive: [1] | [2] | [3] | [19] | [4] | [20] | [5] | [6] | [7] | [8] | [9] | [10] | [11] | [12] | [13] | [14] | [15] | [16]

OCCc1ccccn1
inactive: [1] | [2] | [3] | [19] | [4] | [20] | [6] | [7] | [8] | [9] | [10] | [11] | [12] | [13] | [15] | [16] | [18]

Cc1cc2nc3c(=O)[nH]c(=O)nc-3n(C[C@H](O)[C@H](O)[C@H](O)CO)c2cc1C
inactive: [1] | [2] | [3] | [20] | [6] | [7] | [8] | [9] | [10] | [11] | [12] | [13] | [15] | [16]

CC(=O)OC(C)(C)Cc1ccccc1
inactive: [1] | [2] | [19] | [4] | [20] | [5] | [6] | [7] | [8] | [9] | [10] | [11] | [12] | [13] | [14] | [15] | [16] | [17] | [18]

CCC(C)NC(N)=O (stereo unspecified)
inactive: [1] | [2] | [3] | [19] | [4] | [20] | [5] | [6] | [7] | [8] | [9] | [10] | [11] | [12] | [13] | [14] | [15] | [16] | [18]

CNC(=C[N+](=O)[O-])NCCSCc1csc(CN(C)C)n1
inactive: [1] | [2] | [3] | [19] | [20] | [5] | [6] | [7] | [8] | [9] | [10] | [11] | [12] | [13] | [14] | [15] | [16] | [18]

CCCCCCCCCC/C=C/C1CC(=O)OC1=O (stereo unspecified)
inactive: [1] | [2] | [3] | [4] | [20] | [5] | [6] | [7] | [8] | [9] | [10] | [11] | [12] | [13] | [15] | [16] | [18]
active: [14] 79.8 µM

COc1cccc(OC)c1C(=O)O
inactive: [1] | [2] | [3] | [19] | [4] | [20] | [6] | [7] | [8] | [9] | [10] | [11] | [12] | [13] | [15] | [16] | [18]

Oc1cccc2ccccc12
active: [8] 100 µM
inactive: [1] | [2] | [3] | [4] | [20] | [5] | [6] | [7] | [9] | [10] | [11] | [12] | [13] | [15] | [16] | [17] | [18]

O=C1NC(=O)C2CC=CCC12 (stereo unspecified)
inactive: [1] | [2] | [3] | [19] | [4] | [20] | [6] | [7] | [8] | [9] | [10] | [11] | [12] | [13] | [15] | [16] | [17] | [18]

NC(N)=Nc1nc(CSCCC(N)=NS(N)(=O)=O)cs1
inactive: [1] | [2] | [19] | [20] | [5] | [6] | [7] | [8] | [9] | [10] | [11] | [12] | [13] | [14] | [15] | [16] | [17] | [18]

COCCCN
inactive: [1] | [2] | [3] | [19] | [4] | [20] | [5] | [6] | [7] | [8] | [9] | [10] | [11] | [12] | [13] | [15] | [16] | [18]
